The results in this text go back to PubChem BioAssay (NCI).

Each structure is given as a SMILES string. This is part of a sample that, as a whole, favours compounds with a hit. Of some 83,000 tested, about 20% had one in any assay.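 The test compound was applied at a single concentration to cells in 96-well plates for 48 hours, and percent growth was recorded.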 A number with no mark means an inactive call. Calls of active or inactive are those of the source. Rule for the calls: active = growth percent below 10; inactive = the rest.

The experiment has as its system HL-60(TB) leukemia. The experiment can be described thus: NCI-60 one-dose screen, 48 h (100 = growth as untreated, 0 = no growth, -100 = all killed). The conditions noted are these: 10 µM unless noted.
With `CCN(CC)S(=O)(=O)c1cccc([N+](=O)[O-])c1`, the growth is 95.5%.
As to `CCN(CC)CCCC(Nc1c2ccc(Cl)cc2nc2ccc(OC)cc12)c1ccc(F)cc1` (stereo not given), the growth is -37.5% (active).
For `N#Cc1c(N)c(C(=O)c2ccc3c(c2)OCCO3)n2c1CCCC2`, the growth was -19.2% (active).
On to `CN1C(=O)N(C)C2C1NC(=S)N2/N=C/C=C/c1ccccc1[N+](=O)[O-]` (stereo not given), for which the growth is -34.9% (active).
Under `O=C1NC(=Nc2ccc(Cl)cc2)S/C1=C\c1cn(-c2ccccc2)nc1-c1ccccc1` stands 92%; under `Cc1nn(-c2ccccc2)c(N)c1N=C1NC(=O)/C(=C/c2ccc(Br)cc2)S1`, 77.9%.
On to `O=C1/C(=C2\SC(=S)N(C3CC3)C2=O)SC(=S)N1C1CC1`, for which the growth is 104%.
Consider `COc1ccc(C(=O)/C=C/c2cccc([N+](=O)[O-])c2)c(OC)c1`, for which the growth is -10.4% (active).
To `CN(C)c1ccc(/C=c2\s/c(=C\C(=O)C(C)(C)C)[nH]c2=O)cc1` belongs 119%; to `NNc1nc(-c2cccnc2)nc2c1sc(=S)n2-c1ccccc1`, 77.1%.
Regarding `CC1(C)CCC(S(=O)(=O)c2ccc3c(c2)/C(=N\O)c2cc(S(=O)(=O)N4CCN(c5ccc(F)cc5O)CC4)ccc2-3)CC1`, the growth is -70.7% (active).
Consider `CC[C@]1(O)CC2CN(CCc3c([nH]c4ccccc34)[C@@](C(=O)OC)(c3cc4c(cc3OC)N(C)[C@H]3[C@@](O)(C(=O)OC)[C@H](OC(C)=O)[C@]5(CC)C=CCN6CC[C@]43[C@@H]65)C2)C1` (stereo not given in full), for which the growth is 2.87% (active).
For the compound `CCCCCCCCC(=O)Nc1ccc(O)cc1`, the growth was 61.5%.
Take `O=C(O)c1ccc2c3ccc(C(=O)O)c4c(C(=O)O)ccc(c5ccc(C(=O)O)c1c25)c43`: the growth is 111%.
To `COc1ccc(C(=O)/C=C/c2ccc(N3CCCCC3)cc2)cc1OC` belongs 78.9%; to `Cc1cc(Cl)nc(Nc2ccccc2)n1`, 78.1%.
In the case of `O=C(O)CCN1CCN(c2cccc(Cl)c2)CC1`, the growth was 97%.
With `O=S(=O)(Nc1ccc(-n2cnc3cc(-c4ccc(O)cc4)ccc32)cc1)c1ccccc1`, the growth was 79%.
For the compound `O=C(CNC(=O)c1cccc2ccccc12)Nc1ccccc1Oc1ccccc1`, the growth is 7.14% (active).
Regarding `O=C(Nc1ccc(Oc2cccc(F)c2)c(Cl)c1)c1cnccn1`, the growth was 3.12% (active).
To `O=C(O)CCCc1cnc2c3sccc3nc(SCc3c(Cl)cccc3Cl)n12` belongs -26.5% (active); to `CCCN1CCN(c2ccc3nc(-c4ccc5nc(-c6ccc(OCC)cc6)[nH]c5c4)[nH]c3c2)CC1`, 16.9%; to `CCCCOCCOCCOCc1cc2c(cc1Br)OCO2`, 108%.
With `COc1cc2c(cc1OCCCOc1cc3c(cc1OC)C(=O)N1CCC[C@H]1C=N3)C=CC(C)(C)O2`, the growth was 102%.
Under `COc1ccc2c(=O)c(OC)c(-c3cc(OC)c(OC)c(OC)c3)oc2c1` stands 85.1%; under `O=C1Nc2ccc(Cl)cc2/C1=N/c1nc(-c2ccc(Cl)cc2)cs1`, -32.4% (active).
As to `COc1ccc(-c2nc(-c3nc4cc(Cl)c(F)cc4[nH]3)c3ccccn23)cc1`, the growth is 46.4%.
To `COC(=O)C(C)NC1=C(Cl)C(=O)C(NC(C)C(=O)OC)=C(Cl)C1=O` (stereo not given) belongs 97.8%; to `CCCN=C(N)c1ccc(NC(=O)c2ccc(C(=O)Nc3ccc(C(N)=NCCC)cc3)cc2)cc1`, 77%; to `COc1ccc(/C=C/c2nc(Nc3ccc(S(=O)(=O)Nc4nc(C)cc(C)n4)cc3)c3ccccc3n2)cc1`, 73.6%.
On to `Nc1cccc2c(=S)c3ccccc3[nH]c12`, for which the growth is 107%.
For `O=C(O)c1cn(C2CC2)c2cc(N3CCN(Cc4cc(Cl)ccc4O)CC3)c(F)cc2c1=O`, the growth was 46.4%.
Take `Cc1ccc(Nc2nc(NCCO)c3ccccc3n2)cc1C`: the growth was -10.3% (active).
Under `COc1ccc2c(c1)/C(=C/c1c(-c3cc(OC)c(OC)c(OC)c3)nc3sccn13)C(=O)N2` stands 83.4%; under `ClCCOCCOc1ccc(C2CCCCC2)cc1`, 105%.
Turning to `O=C(c1nc2ccccc2[nH]1)C1C(c2ccc([N+](=O)[O-])cc2)C2CC3CCCCC3N2[C@@]12C(=O)Nc1cc(Cl)ccc12` (stereo not given in full), the growth is 8.45% (active).
As for `CCNC(=O)c1[nH]cc(-c2ccc(OC)cc2)c1-c1cc(OC)c(OC)c(OC)c1`, the growth was 5.15% (active).
`O=S(=O)(NCl)c1ccccc1`: the growth is 99.8%.
To `CCCCn1sc(=O)n(Cc2ccc(CNC(=O)OCc3ccc4c(Cl)cc(Cl)c(O)c4n3)cc2)c1=O` belongs 67.9%; to `O=C(/C(Cl)=N/O)c1ccc(-c2ccccc2)cc1`, 69.2%.
